We go through 33 molecules from PubChem BioAssay AID449762 (Southern Research Specialized Biocontainment Screening …, 2010).

A word on the inhibition: it is the change of the read-out against control, counted positive when it falls.

Screen size: about 330,000 compounds; about 1,900 (0.58%) were called active. Not shown: some 4% with an inconclusive outcome. The list is a sample of the results. Potency and affinity values are given separately. Values without a mark were called inactive. Cut-off read from the data, not from the text of the source: inconclusive = inhibition above about 70% without an active follow-up result; inactive = below that.

This assay is described as follows: M. tuberculosis growth inhibition, HTS (AID 449762).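 Note: bacterial growth assessed after seven days of incubation.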 To be noted: M. tuberculosis H37Rv growth inhibition, 7H9 media; at 25 µM; active compounds read high.
For `CC(=C1C(=O)c2ccccc2C1=O)N1CCN(c2ccc(F)cc2)CC1`, the inhibition is -0.18%. In the case of `O=C(O)c1ccccc1SSc1ccccc1C(=O)O`, the inhibition is -0.04%. Regarding `CCC(Sc1ccccc1C(=O)O)C(=O)O` (stereo not drawn), the inhibition is 5.4%. Take `COc1ccc(CN2CCN(Cc3cccc(Oc4ccccc4)c3)CC2)c(OC)c1OC`: the inhibition was 22.7%. Consider `Cn1c(C(=O)N2CCCC(C(=O)NCCCSC3CCCCC3)C2)cc2sccc21` (stereo not drawn), for which the inhibition is 67.2%.

With `Cc1cc(C)n2nc(N)c(N=Nc3ccc4c(c3)OCO4)c2n1`, the inhibition is 1.48%.

`Cc1cc(C)n2nc(N)c(N=Nc3ccc(Cl)cc3)c2n1`: the inhibition is 5.04%. On to `CC(C)CNC(=S)N(CCN(C)C)Cc1cc2cc3c(cc2[nH]c1=O)OCCO3`, for which the inhibition was -7.36%.

On to `COc1ccc(OC)c(NC(=O)CSc2nncc(=O)n2N)c1`, for which the inhibition was -3.14%. Turning to `CC(=O)N1CC(C)Sc2ccc(S(=O)(=O)NC3CCCCC3)cc21` (stereo not drawn), the inhibition was 0.78%. As for `NC(=O)NCC(=O)N1CCC(C(O)(c2ccccc2)c2ccccc2)CC1`, the inhibition was -4.38%. As to `COc1ccc(Cc2nnc(SCC(=O)N3CCc4ccccc4C3)o2)cc1`, the inhibition is -4.27%.

On to `COc1ccc(-c2nnc(SCC(=O)N3CCCC3)o2)cc1`, for which the inhibition is -2.88%. Then `Cc1cccc(C)c1OCCOC(=O)c1cccc(S(=O)(=O)N2CCOCC2)c1`, with -2.97%. Next, `COc1cccc(C(=O)OCC(=O)N2CCc3ccccc3C2)c1OC`: -0.41%.

Consider `Cc1cccc(C(=O)OCC(=O)N2CCCCCC2)c1O`, for which the inhibition was 20.7%. Turning to `COc1ccccc1N1CCN(S(=O)(=O)c2ccc(Br)s2)CC1`, the inhibition was -5.24%. For the molecule `Cn1nc(C(C)(C)C)cc1NC(=O)Nc1ccc(Cl)cc1`, the inhibition is 6.33%. On to `Cc1c(Cl)cccc1NC(=O)Nc1cc(C(C)(C)C)nn1C`, for which the inhibition was 2.96%. On to `COc1ccc(OCC(O)CNC(C)c2ccccc2)cc1` (stereo not drawn), for which the inhibition was -6.83%.

As to `CC(C)c1ccc(OCC(O)CNC(C)c2ccccc2)cc1` (stereo not drawn), the inhibition was 15.1%. Next, `C[C@H](NC(=O)C1CC(=O)N(c2ccc3c(c2)OCCO3)C1)C(=O)NCc1ccco1` (stereo partly drawn): 0.57%; `Cc1ccc(-n2nc3c(N4CCC(C(=O)NCCc5ccccc5C)CC4)nnc(C)c3c2C)cc1`: 5.89%. As to `COc1ccc(-n2nc3c(N4CCC(C(=O)NCc5ccccc5C)CC4)nnc(C)c3c2C)cc1`, the inhibition is 8.33%.

On to `COC(CNC(=O)CNC(=S)N(CCCN1CCOCC1)Cc1cccs1)OC`, for which the inhibition was 12.5%.

On to `Cc1nc(Nc2ccc(Br)cc2Br)c([N+](=O)[O-])c(=O)[nH]1`, for which the inhibition is 0.85%. For the molecule `CCc1cc2c(Sc3nc4ccccc4s3)ncnc2s1`, the inhibition is 11.1%. On to `Cc1sc2ncnc(Sc3nc4ccccc4s3)c2c1C`, for which the inhibition was -4.93%. For the molecule `Cc1nc(-c2ccc(S(=O)(=O)Oc3ccccc3Cl)s2)cs1`, the inhibition was 4.35%. For `O=C(COc1ccc(S(=O)(=O)N2CCOCC2)cc1)N1CCCCCC1`, the inhibition is -3.92%. On to `COc1ccccc1-c1cc(C(=O)N2CCN(c3ccccc3)CC2)no1`, for which the inhibition was -4.77%. Regarding `COc1ccc(NS(=O)(=O)c2ccc(C)c(C(=O)NNC(=O)c3ccccc3O)c2)cc1`, the inhibition is 5.14%.

In the case of `CC(C)(C)c1ccc(C(=O)N2CCN(Cc3ccccc3)CC2)cc1`, the inhibition is 4.6%.
